An excerpt weighted towards active compounds, which were near 4% of everything screened.
CF NFkB inh: blocks PAF-induced NF-kB reporter in cystic fibrosis cells; KKLEB NF-kB-GFP reporter, GFP fluorescence overnight; inhibition, % at 5 µM; 0.86% of 360,000 active;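 active = at least 50% inhibition at 5 µM, scaled per plate between neutral and stimulator controls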;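 also: PAF is a Pseudomonas aeruginosa culture filtrate used as stimulus; plate controls were PAF-stimulated DMSO wells for no effect and unstimulated DMSO wells for full effect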
KKLEB tox: reduces viability of KKLEB cystic fibrosis airway cells; KKLEB CF airway cells viability, ATPlite luminescence, overnight; hits give low values; cells stimulated with P. aeruginosa culture filtrate; activity change (cytotoxicity), % at 5 µM; 0.36% of 360,000 active;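 active = corrected activity change at or below -50% at 5 µM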
TWEAK Fn14 block: inhibitors of TWEAK-Fn14 interaction signaling; 2% of 360,000 active; inhibition, % at 10 µM; AID 1159606; TWEAK-stimulated Fn14 reporter cells, luciferase luminescence, 8 h; in the data active = inhibition above about 50%
HIF-2a block: HIF-2a inhibition | inhibition, % at 18.8 µM | 0.72% of 360,000 active | 786-0 RCC cells HIF-2a reporter, luciferase luminescence, overnight;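 active = inhibition of the luminescence signal of 40% or more relative to plate controls, in a single-dose primary screen at 18.75 µM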
Peg3 prom inh: inhibitors of Peg3 promoter; HeLa PEG-Prom luciferase reporter, luminescence, overnight; inhibition, % at 20 µM; 1.7% of 360,000 active; AID 588405;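 active = inhibition of at least 50% at 20 µM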
TROY signal inh: TROY signaling inhibition | Q293 LMP1-TROYcd NF-kB luciferase reporter, 4 h | inhibition, % at 10 µM | 0.98% of 360,000 active | AID 1347056;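 active = compounds whose plate-normalised and pattern-corrected inhibition of the luciferase reporter signal at the single screening dose is 50% or more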
Starred values were filed as active, the others as inactive.

Results for COc1ccccc1C1=NNC(=Nc2cccc(S(=O)(=O)N(C)C)c2)SC1 ?
CF NFkB inh: -21; KKLEB tox: -2; TWEAK Fn14 block: 50*; HIF-2a block: 3; Peg3 prom inh: 7; TROY signal inh: 16

Results for Cc1cccc(NC(=O)CSc2nc(C)c(CC(=O)c3ccc(Br)cc3)c(C)c2C#N)c1C ?
CF NFkB inh: 26; KKLEB tox: -34; TWEAK Fn14 block: -153; HIF-2a block: 17; Peg3 prom inh: 71*; TROY signal inh: -6

How did CC(C)C1CC(CCNCc2ccc(N(C)C)cc2)(c2ccccc2)CCO1 (configuration not stated) do in these assays?
CF NFkB inh: 13; KKLEB tox: -5; TWEAK Fn14 block: 13; HIF-2a block: 0; Peg3 prom inh: 59*; TROY signal inh: -3

Results for Cc1ccc(NC(=S)NC(NC(=O)c2ccccc2)C(Cl)(Cl)Cl)c(C)c1 (configuration not stated) ?
CF NFkB inh: -1; KKLEB tox: 19; TWEAK Fn14 block: 30; HIF-2a block: 31; Peg3 prom inh: 35; TROY signal inh: 30

How did NNc1nc2ccccc2c(=O)n1Cc1ccccc1 do in these assays?
CF NFkB inh: 6; KKLEB tox: 4; TWEAK Fn14 block: 74*; HIF-2a block: -102; Peg3 prom inh: -78; TROY signal inh: -53

How did CC(C)c1cccc(-c2ccc3c(c2)S(=O)(=O)c2cccc(C(=O)NCc4ccccc4Cl)c2C3=O)c1 do in these assays?
CF NFkB inh: 41; KKLEB tox: -38; TWEAK Fn14 block: -81; HIF-2a block: 0; Peg3 prom inh: 51*; TROY signal inh: 1

Results for COC(=O)C(C)(C(=O)OC)c1ccc([N+](=O)[O-])cn1 ?
CF NFkB inh: -5; KKLEB tox: 14; TWEAK Fn14 block: 10; HIF-2a block: 16; Peg3 prom inh: 5; TROY signal inh: -9

What do the screens show for `CCN(CC)S(=O)(=O)c1ccc(NS(=O)(=O)c2ccc(O)c([N+](=O)[O-])c2)cc1`?
CF NFkB inh: -6; KKLEB tox: 6; TWEAK Fn14 block: 24; HIF-2a block: -2; Peg3 prom inh: -76; TROY signal inh: 17

Results for CCCCN(C)S(=O)(=O)c1ccc(C(=O)N(CCN(C)C)c2nc3ccc(C)cc3s2)cc1 ?
CF NFkB inh: 18; KKLEB tox: -14; TWEAK Fn14 block: -7; HIF-2a block: -62; Peg3 prom inh: -62; TROY signal inh: -26

How did CCc1ccc(C=C2SC(=S)N(CCCC(=O)Nc3ccc(C(=O)O)cc3)C2=O)cc1 do in these assays?
CF NFkB inh: 6; KKLEB tox: -12; TWEAK Fn14 block: -28; HIF-2a block: 51*; Peg3 prom inh: -68; TROY signal inh: 6

How did COc1ccc(/C(C)=N\NC(=O)C(c2ccncc2)N2CCOCC2)cc1 (configuration not stated) do in these assays?
CF NFkB inh: -6; KKLEB tox: 16; TWEAK Fn14 block: -11; HIF-2a block: 25; Peg3 prom inh: 2; TROY signal inh: -13

How did COc1cc(/C=C2\SC(=O)NC2=O)ccc1OCC(=O)N1CCOCC1 do in these assays?
CF NFkB inh: -5; KKLEB tox: -16; TWEAK Fn14 block: -7; HIF-2a block: 7; Peg3 prom inh: -10; TROY signal inh: 2

How did Cc1cc(Br)ccc1N=C1NC(=O)CS1 do in these assays?
CF NFkB inh: -6; KKLEB tox: 11; TWEAK Fn14 block: 5; HIF-2a block: 10; Peg3 prom inh: 0; TROY signal inh: 13

What do the screens show for `CCN(C[C@H]1N[C@@](CC)(C(=O)OC)[C@H]2C(=O)N(C)C(=O)[C@@H]12)S(=O)(=O)c1ccc(C(F)(F)F)cc1`?
CF NFkB inh: -2; KKLEB tox: -1; TWEAK Fn14 block: 4; HIF-2a block: 4; Peg3 prom inh: 9; TROY signal inh: 10

How did COc1ccccc1CCC(=O)OCC(=O)Nc1ccc(C(N)=O)cc1 do in these assays?
CF NFkB inh: 67*; KKLEB tox: -84*; TWEAK Fn14 block: 13; HIF-2a block: 5; Peg3 prom inh: 7; TROY signal inh: 0

Results for O=C(Nc1ccc(C(O)(C(F)(F)F)C(F)(F)F)cc1)c1ccc(Cl)c([N+](=O)[O-])c1 ?
CF NFkB inh: 0; KKLEB tox: -1; TWEAK Fn14 block: 62*; HIF-2a block: -51; Peg3 prom inh: 58*; TROY signal inh: 50*

Results for COc1cccc(-n2nnnc2SCC(=O)NCc2ccc3c(c2)OCO3)c1 ?
CF NFkB inh: -12; KKLEB tox: 15; TWEAK Fn14 block: 81*; HIF-2a block: -13; Peg3 prom inh: -2; TROY signal inh: -8

What do the screens show for `Cc1cccc(CN2CCOCCS2(=O)=O)c1`?
CF NFkB inh: -3; KKLEB tox: 0; TWEAK Fn14 block: 2; HIF-2a block: 2; Peg3 prom inh: -1; TROY signal inh: -3

How did COc1ccc(C=CC(=O)c2ccc(OC)c(OC)c2)cc1O do in these assays?
CF NFkB inh: 35; KKLEB tox: -9; TWEAK Fn14 block: -9; HIF-2a block: -8; Peg3 prom inh: -52; TROY signal inh: 4

How did C=C(C)CC1Nc2ccccc2NC1CC(=C)C (configuration not stated) do in these assays?
CF NFkB inh: 2; KKLEB tox: 8; TWEAK Fn14 block: 2; HIF-2a block: 8; Peg3 prom inh: 17; TROY signal inh: 0

What do the screens show for `CCC1=NN(C(=O)c2cccc(Br)c2)C(O)(c2ccc(Br)cc2)C1` (configuration not stated)?
CF NFkB inh: 62*; KKLEB tox: -54*; TWEAK Fn14 block: 45; HIF-2a block: 4; Peg3 prom inh: 25; TROY signal inh: 23

Results for O=[N+]([O-])c1ccc(N/N=C\c2cccn2-c2ccccc2)nc1 ?
CF NFkB inh: -2; KKLEB tox: -5; TWEAK Fn14 block: 52*; HIF-2a block: -63; Peg3 prom inh: 44; TROY signal inh: -30

Results for CC(=O)N1[C@@H]2CC3C4CC=C5C[C@@H](O)CC[C@]5(C)C4CC[C@]3(C)[C@@]21C(C)=O (some centres not stated) ?
CF NFkB inh: -21; KKLEB tox: 5; TWEAK Fn14 block: -5; HIF-2a block: 25; Peg3 prom inh: 7; TROY signal inh: -14

What do the screens show for `CN(c1cccc(NC(=O)Nc2cccc(Cl)c2)c1)S(C)(=O)=O`?
CF NFkB inh: 14; KKLEB tox: 2; TWEAK Fn14 block: 82*; HIF-2a block: -205; Peg3 prom inh: -210; TROY signal inh: 5

How did COc1ccc(OC)c(NC(=O)C(=O)NCCC2=CCCCC2)c1 do in these assays?
CF NFkB inh: -2; KKLEB tox: 8; TWEAK Fn14 block: 78*; HIF-2a block: -19; Peg3 prom inh: -37; TROY signal inh: -31

How did Oc1ccc(Br)cc1-c1nc2cnccn2c1NC1CCCCC1 do in these assays?
CF NFkB inh: 35; KKLEB tox: -24; TWEAK Fn14 block: 28; HIF-2a block: 25; Peg3 prom inh: 18; TROY signal inh: 6

Results for CCCSc1nc2c(c(=O)[nH]c(=O)n2C)n1Cc1ccc(C)cc1 ?
CF NFkB inh: -14; KKLEB tox: -5; TWEAK Fn14 block: -18; HIF-2a block: 12; Peg3 prom inh: 55*; TROY signal inh: 9

High-throughput results as filed in PubChem.
